ATXN2 expr inh: Primary qHTS for Inhibitors of ATXN expression; HEK-293 ATXN2-luciferase reporter, luminescence, 24 h; Potency, µM (top dose mostly 57 µM), for the others: at the top dose activity change, negative = inhibition, actives largely listed as inhibitors; actives 0.72% (n = 360,000); AID 1745845, 2022; note: potency is the fitted concentration of half-maximal effect; % is set by controls: 0 for no effect and ±100 for the full control effect; nearly all actives have a fitted effect of over 55% in size
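qHTS (up to 57 uM final) was run with 24 h compound exposure of reporter cells at 37 °C. Each well was multiplexed: SteadyGlo luminescence measured ATXN2-luciferase expression after a fluorogenic Gly-Phe-AFC viability readout (25 uM final).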
TGFb SMAD3 inh: qHTS for Inhibitors of TGF-b. HepG2 CAGA-GFP TGF-b/SMAD3 reporter, GFP fluorescence, 18 h; TGF-beta stimulated, 500 pg/mL final. Potency, µM (highest dose often 46.1 µM), for inactives: top-dose activity, negative = inhibition, hits mostly inhibitors. actives 1.2% (n = 410,000). AID 588855, 2011; note: potency is the fitted concentration of half-maximal effect; % is set by controls: 0 for no effect and ±100 for the full control effect; nearly all actives have a fitted effect of over 65% in size
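HEPG2 CAGA-GFP reporter cells (1000/well, DMEM with 1% FBS) received compounds, then recombinant TGF-beta at 500 pg/mL final for 18 hours at 37 degrees C. Per-cell GFP summed per well was normalised to unstimulated and stimulated DMSO controls before curve fitting.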
S2 tox: Viability Counterscreen for Primary qHTS for Inhibitors of ATXN expression; actives 0.49% (n = 400,000); S2 cells (HEK-293 line with an ATXN2-luciferase reporter) viability, CellTiter-Fluor protease fluorescence, 24 h; Potency, µM (doses to about 56.7 µM), hits mostly cytotoxic; note: potency is the fitted concentration of half-maximal effect; nearly all actives have a fitted effect of over 40% in size
D3 antag: qHTS of D3 Dopamine Receptor Antagonist: qHTS; D3R cells, DiscoveRx beta-arrestin luminescence, antagonist mode; active compounds read low; max response, negative = inhibition, %; actives 2.5% (n = 360,000); in the data active = max response below about -50%; inconclusive = no clear call, values can overlap the other calls; note: % is set by controls: 0 for no effect and ±100 for the full control effect
Target sequence (P35462 whole entry, looked up): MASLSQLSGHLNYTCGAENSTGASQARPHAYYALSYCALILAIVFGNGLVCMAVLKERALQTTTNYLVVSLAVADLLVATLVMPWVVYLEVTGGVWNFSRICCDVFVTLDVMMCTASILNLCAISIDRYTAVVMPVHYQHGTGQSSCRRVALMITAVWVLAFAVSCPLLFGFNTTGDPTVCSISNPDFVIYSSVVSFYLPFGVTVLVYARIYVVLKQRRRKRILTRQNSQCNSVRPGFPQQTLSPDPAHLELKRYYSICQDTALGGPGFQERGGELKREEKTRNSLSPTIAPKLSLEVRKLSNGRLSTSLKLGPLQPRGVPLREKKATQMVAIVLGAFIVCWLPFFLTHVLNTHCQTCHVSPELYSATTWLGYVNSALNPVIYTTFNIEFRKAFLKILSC
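Cells plated overnight at 1500 cells/well, then exposed to library compounds with dopamine controls for 90 minutes at 37 degrees C. DiscoveRx reagent added for 30–60 minutes at room temperature; luminescence read, quantitative HTS format.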
HepG2 viability: qHTS for Inhibitors of TGF-b: Cytotox Counterscreen. HepG2 CAGA-GFP viability, ATP luminescence, 18 h. Potency, µM (titrated, usually from 46.1 µM), for inactives: top-dose activity change, negative = cytotoxicity, most hits filed as cytotoxic. actives 0.76% (n = 410,000); note: potency is the fitted concentration of half-maximal effect
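CellTiter-Glo luminescence gave cytotoxicity after 18 hours at 37 degrees C. The cells were HepG2 CAGA-GFP in 1% FBS DMEM, stimulated with 500 pg/mL TGF-beta after compound addition. %Activity was normalised to no-cell wells (complete cell-killing) and DMSO (no toxicity), and curves were fitted and classified.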
D3 ag: qHTS of D3 Dopamine Receptor Agonist: qHTS; D(3) dopamine receptor (Homo sapiens), P35462; D3R DiscoveRx beta-arrestin cells, luminescence, 90 min; max activation, %; actives 0.58% (n = 410,000); in the data active = max activation above about 30%; note: 0% is about no effect
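Cells at 1500/well, incubated overnight, then treated with pinned compounds (dopamine as control) for 90 min at 37 degrees C. DiscoveRx reagent added for 30 - 60 minutes at room temperature; luminescence read.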
* marks the source's active call; other numbers are inactive results; i = inactive; ? = inconclusive; . = no result shown; [ ] = dose if it differs, or a comment. An excerpt weighted towards active compounds, which were near 4.8% of everything screened. Unless noted, calls come from the whole dose curve; as a rule, active = well fitted curve in the direction sought with a large enough effect; inconclusive = small, poorly fitted or top-dose-only effect, or another doubt; inactive = no such curve, though single readings can be large; an effect the other way counts as inactive or inconclusive.

SMILES | ATXN2 expr inh | TGFb SMAD3 inh | S2 tox | D3 antag | HepG2 viability | D3 ag
CCCCOC(=O)c1ccc(NC(=O)c2ccc3c(c2)CCCN3S(C)(=O)=O)cc1 | 7.1µM* | -10% | ? | . | -31% | -1
COc1ccc(-n2ccnc(NCCc3ccc(S(N)(=O)=O)cc3)c2=O)cc1Cl | -3% | -27% | i | . | -14% | 4
O=C(/C=C/NNC(=O)c1ccccc1)c1ccccc1 | -5% | -29% | i | -53* | -17% | -12
Cc1c(C(=O)O)c(O)cc2c1C(=O)c1c(O)c([C@@H]3O[C@H](CO)[C@@H](O)[C@H](O)[C@H]3O)c(O)c(O)c1C2=O | 0% | -19% | 18µM* | -84* | -9% | -13
COc1cc(CN2CCN(c3cccc(Cl)c3)CC2)cc(OC)c1OC | ? | -1% | i | -71* | -4% | -18
Cn1c(CCN2CCCCC2)nc2cc(NS(=O)(=O)c3ccccc3)ccc21 | 4% | ? | i | -11 | 4% | -10
Cc1oc(-c2ccccc2Cl)nc1CSc1nc2c(c(=O)[nH]1)CCC2 | ? | 5% | i | 184 | 7% | 57*
CCN(CC)C(=O)Cn1c(=O)n(-c2ccc(Cl)cc2)c(=O)c2c3c(sc21)CCC3 | 10% | -15% | i | . | -9% | -11
COc1cccc(C2(CC(=O)N3CCCOc4c(cccc4OC)C3)CC(=O)N(C)C2=O)c1 (configuration not stated) | . | . | i | . | . | .
CNc1oc(-c2cccs2)nc1S(=O)(=O)c1ccccc1 | 0% | -3% | i | -27 | -25% | -13
Cc1ccc2nc3n(c2c1)CCCN3 | -14% | ? | i | -59* | -18% | 0
O=C(NCc1nnc2n1CCN(Cc1cc3c(cc1Cl)OCO3)CC2)c1cccc(F)c1 | . | . | i | . | . | .
CCOC(=O)C1=C(c2ccccc2)N=c2s/c(=C\c3cccc(O)c3)c(=O)n2C1c1cccs1 (configuration not stated) | ? | ? | ? | -12 | 14µM* | -10
CC12CCC(C(=O)NCc3ccccc3)(OC1=O)C2(C)C (configuration not stated) | -6% | 0% | i | 8 | -17% | 1
COc1cc2c(C(=O)N3CCN(C)CC3)c(C)n(-c3ccccc3)c2cc1Br | . | -11% | . | 2 | -3% | 2
CC(=O)NC(=S)Nc1ccc(S(=O)(=O)N2CCOCC2)cc1 | -22% | 5% | i | 8 | -17% | 4
COc1ccc(N2CCN(C(=S)Nc3ccc(C)cc3C)CC2)cc1 | -21% | -15% | i | -29 | 6.3µM* | -11
CCOC(=O)c1c(NC(=O)c2ccc(S(=O)(=O)N3CCCC(C)C3)cc2)sc2c1CC(C)(C)NC2(C)C (configuration not stated) | ? | ? | . | . | 13µM* | -14
COc1ccc(N(C)S(=O)(=O)c2cccc3cccnc23)c(OC)c1 | -13% | ? | i | 34 | -2% | 31*
Cc1ccc(Cl)cc1NCc1nnc2n1CCCCC2 | 5% | 3% | i | . | 3% | -3
Cc1c(C(=O)N2CCCC2)sc2ncnc(NCCCN3CCOCC3)c12 | . | . | i | . | . | .
CCC(Sc1nncn2c1cc1occc12)C(=O)Nc1ccc(C)c(Cl)c1 (configuration not stated) | . | ? | . | . | -46% | -5
COc1ccc(-c2cc(-c3ccccc3)nc(N3CCCC3)n2)cc1OC | -2% | -1% | i | 49 | -27% | 41*
CCOc1ccc(Nc2cc(C)c3ccccc3n2)cc1 | 14% | ? | i | -20 | -38% | -3
CN(C(=O)c1ccc2c(c1)N(Cc1ccccc1F)C(=O)c1ccccc1S2(=O)=O)C1CCCCC1 | 0% | ? | i | . | -16% | -1
SMILES | ATXN2 expr inh | TGFb SMAD3 inh | S2 tox | D3 antag | HepG2 viability | D3 ag
COc1cc(OC)c(NS(=O)(=O)c2ccc3c(c2)CCCN3C(C)=O)cc1Cl | . | -1% | . | . | -24% | 0
Cc1cc(NC(=O)CSc2cn(CCNC(=O)c3ccc(Cl)cc3)c3ccccc23)no1 | 0% | -6% | 19µM* | -15 | -30% | -2
CCOC(=O)N1CCN(c2c(NC3CCN(Cc4ccccc4)CC3)c(=O)c2=O)CC1 | ? | -20% | ? | -51* | -5% | -22
COc1ccccc1/C=C/c1cncc(/C=C/c2ccccc2OC)c1 | . | -14% | . | . | -33% | .
CCc1nnc(NC(=O)c2ccncc2)s1 | 5% | -14% | i | -3 | -27% | 11
COc1cc(S(=O)(=O)NCCc2c(C)[nH]c3ccccc23)c(C)cc1C | ? | ? | i | . | -32% | 7
CC1CCCN(CCOc2cccc(Oc3ccccc3)c2)C1 (configuration not stated) | 9% | -23% | ? | -61* | -36% | -29
Oc1ccccc1N=N/C(=N/Nc1ccccc1O)c1ccccc1 | 13% | 14% | i | -22 | -3% | -2
O=C1CSC(c2ccccc2F)N1CCN1CCCCC1 (configuration not stated) | -9% | 14% | i | -86* | 12% | -6
Cc1nc(C)n(CC(=O)NCC2Cc3cc(-c4ccsc4)cc(Cl)c3O2)n1 (configuration not stated) | . | . | i | . | . | .
CN(C)/[N+]([O-])=N/Oc1cc(ON=[N+]([O-])N2CCN(c3ncccn3)CC2)c([N+](=O)[O-])cc1[N+](=O)[O-] | . | ? | . | . | -10% | .
CN1CCc2nc(SCCOc3ccccc3)c(C#N)cc2C1 | 33% | -18% | i | -58* | -15% | -29
O=C(NCc1ccco1)Nc1ccc2nsnc2c1 | 3% | ? | i | -59* | -12% | 0
CCN(CC)C1CCN(C(=O)c2cnn(-c3nccc(-c4ccccc4OC)n3)c2-c2ccco2)C1 (configuration not stated) | . | . | i | . | . | .
CCCCOc1cccc(OCC(=O)Nc2nc3ccccc3[nH]2)c1 | -17% | 14µM* | i | 22 | 13µM* | 2
CC1CCc2nc(NC(=O)Cc3ccc(Cl)cc3)sc2C1 (configuration not stated) | 16% | 16µM* | i | . | -47% | -2
CCCCN(C=O)c1c(CC)nc2c(OCC3CCCCC3)cccn12 | ? | 13µM* | ? | 5 | -39% | -5
COc1cc2c(cc1OC)CN(C1CCC(C(C)(C)C)CC1)CC2 (configuration not stated) | -11% | 0% | . | -88* | -7% | -19
